{"source": "PubChem BioAssay (Tox21)", "note": "Results filed as inconclusive are left out. Active and inactive are the calls of the source. Calls follow the shape of the full dose curve. % is scaled to controls: 0 for no effect and ±100 for the full control effect; potency is read from the fitted curve at half-maximal effect."}
{"assay": "p53 small molecule agonists, cell-based qHTS assay: qHTS cell viability counter screen (AID 1963581); also: nearly all actives have a fitted effect of over 45% in size", "details": "p53RE-bla HCT-116 viability, ATP luminescence, 16 h; series mostly up to 66 µM; activity change, negative = cytotoxicity: at the top concentration", "description": "National Center for Advancing Translational Sciences [NCATS]\nDivision of Preclinical Innovation [DPI]\nU.S. Environmental Protection Agency [EPA]\nNational Institutes of Environmental Health Sciences [NIEHS]\nNational Toxicology Program [NTP]\nU.S. Food and Drug Administration [FDA]\np53, a tumor suppressor protein, is activated following cellular insult, including DNA damage and other cellular stresses. The activation of p53 regulates cell fate by inducing DNA repair, cell cycle arrest, apoptosis, or cellular senescence. The activation of p53, therefore, is a good indicator of DNA damage and other cellular stresses. The CellSensor p53RE-bla HCT-116 cell line (Invitrogen) contains a stably integrated beta-lactamase reporter gene under control of the p53 response elements. The activation of the reporter gene under culture conditions can be detected by fluorescence intensity. This cell line was used to screen the Tox21 compound library in a 1536-well plate format and to identify agonists that activate the p53 signaling pathway. The cytotoxicity of the Tox21 compound library against the p53 RE-bla HCT-116 cell line was tested in parallel by measuring the intra cellular ATP content in the same wells.\nTox21 Assay Protocol Summary:\nThe p53RE-bla cells were dispensed at 4,000 cells/5 ul/well in 1536-well black wall/clear bottom plates using a Multidrop dispenser. After the assay plates were incubated at a 37 C/5% CO2 incubator for 5 hours, 23 nL of compounds dissolved in DMSO, positive controls or DMSO only was transferred to the assay plate by a pin tool. The plates were incubated at 37 C for 16 hours. After 1 uL of LiveBLAzerTM B/G FRET substrate was added using a Flying Reagent Dispenser, the plates were incubated at room temperature for 2 hours, and fluorescence intensity was measured by an Envision plate reader. For cell viability readout that measures cytotoxicity, 4 ul/well of CellTiter-Glo reagent was added into the assay plates using a Flying Reagent Dispenser. After 30 min incubation at room temperature, the luminescence intensity in the plates was measured using a ViewLux plate reader."}
{"smiles": "N#Cc1c(Cl)cccc1Cl", "activity change, negative = cytotoxicity": "-1.26% (inactive)"}
{"smiles": "CCS(=O)(=O)c1cccnc1S(=O)(=O)NC(=O)Nc1nc(OC)cc(OC)n1", "activity change, negative = cytotoxicity": "0.688% (inactive)"}
{"smiles": "CCCCCCCCCCCCCCC(Br)C(=O)O", "note": "(stereo not given)", "activity change, negative = cytotoxicity": "18% (inactive)"}
{"smiles": "O=[N+]([O-])c1ccc(CCl)cc1", "activity change, negative = cytotoxicity": "5.16% (inactive)"}
{"smiles": "N#C/C(N)=C(/N)C#N", "activity change, negative = cytotoxicity": "-4.24% (inactive)"}
{"smiles": "CSC(=O)c1c(C(F)F)nc(C(F)(F)F)c(C(=O)SC)c1CC(C)C", "activity change, negative = cytotoxicity": "1.11% (inactive)"}
{"smiles": "Oc1ccc(C2(c3ccc(O)cc3)c3ccccc3-c3ccccc32)cc1", "Potency": "45.8 µM (active)"}
{"smiles": "OC(Cn1cncn1)(c1ccc(F)cc1)c1ccccc1F", "note": "(stereo not given)", "activity change, negative = cytotoxicity": "-0.999% (inactive)"}
{"smiles": "O=c1oc2ccccc2c(O)c1C1CCCc2ccccc21", "note": "(stereo not given)", "activity change, negative = cytotoxicity": "3.76% (inactive)"}
{"smiles": "NNC(=O)c1cccnc1", "activity change, negative = cytotoxicity": "-10.7% (inactive)"}
{"smiles": "C=CC(C)(CCC=C(C)C)OC(=O)c1ccccc1N", "note": "(stereo not given)", "activity change, negative = cytotoxicity": "7.02% (inactive)"}
{"smiles": "CC#C[C@]1(O)CC[C@H]2[C@@H]3C[C@H](C)C4=CC(=O)CC[C@]4(C)[C@H]3CC[C@@]21C", "activity change, negative = cytotoxicity": "4.06% [at 30.3 µM] (inactive)"}
{"smiles": "O=[Se]=O", "activity change, negative = cytotoxicity": "-0.701% [at 30.3 µM] (inactive)"}
{"smiles": "O=C(N[C@@H]1N=C(c2ccccc2F)c2cccc3c2N(CC3)C1=O)c1cc2ccccc2[nH]1", "activity change, negative = cytotoxicity": "11.6% [at 30.3 µM] (inactive)"}
{"smiles": "CCCCP(CCCC)CCCC", "activity change, negative = cytotoxicity": "-2.42% (inactive)"}
{"smiles": "ClC(Cl)C(Cl)Cl", "activity change, negative = cytotoxicity": "7.41% (inactive)"}
{"smiles": "CC(=O)[O][Sn]([c]1ccccc1)([c]1ccccc1)[c]1ccccc1", "Potency": "10.2 µM (active)"}
{"smiles": "CCOP(=S)(OCC)SCSP(=S)(OCC)OCC", "activity change, negative = cytotoxicity": "10.6% (inactive)"}
{"smiles": "COC(N)=O", "activity change, negative = cytotoxicity": "3.69% (inactive)"}
{"smiles": "COP(=S)(OC)Oc1nc(Cl)c(Cl)cc1Cl", "activity change, negative = cytotoxicity": "-0.848% (inactive)"}
{"smiles": "O=C1c2ccccc2C(=O)C1C(=O)C(c1ccccc1)c1ccccc1", "activity change, negative = cytotoxicity": "-11.3% [at 30.3 µM] (inactive)"}
{"smiles": "CN1COCN(Cc2cnc(Cl)s2)/C1=N\\[N+](=O)[O-]", "activity change, negative = cytotoxicity": "-1.93% (inactive)"}
{"smiles": "SCc1ccccc1", "activity change, negative = cytotoxicity": "0% (inactive)"}
{"smiles": "C[N+](C)(C)CC1CO1", "note": "(stereo not given)", "activity change, negative = cytotoxicity": "-6.71% (inactive)"}
{"smiles": "CNC(=O)Oc1ccc(N(C)C)c(C)c1", "activity change, negative = cytotoxicity": "4.4% (inactive)"}
{"smiles": "CC(C)(C)c1ccc(OP(=O)(Oc2ccccc2)Oc2ccccc2)cc1", "activity change, negative = cytotoxicity": "-4.05% (inactive)"}
{"smiles": "CCN[C@H](C)Cc1cccc(C(F)(F)F)c1", "activity change, negative = cytotoxicity": "16.9% (inactive)"}
{"smiles": "O=C(CCCCl)c1ccc(F)cc1", "activity change, negative = cytotoxicity": "11.8% [at 30.3 µM] (inactive)"}
{"smiles": "CN(C)S(=O)(=O)N(SC(F)(Cl)Cl)c1ccccc1", "activity change, negative = cytotoxicity": "-16.6% (inactive)"}
{"smiles": "C=COC(C)=O", "activity change, negative = cytotoxicity": "-0.551% (inactive)"}
{"smiles": "CCC(OC(C)=O)C(CC(C)NC)(c1ccccc1)c1ccccc1", "note": "(stereo not given)", "activity change, negative = cytotoxicity": "-6.98% (inactive)"}
{"smiles": "CCC(C(N)=O)N1CCCC1=O", "note": "(stereo not given)", "activity change, negative = cytotoxicity": "0.761% [at 30.3 µM] (inactive)"}
{"smiles": "c1ccc(Nc2ccc(Nc3ccccc3)cc2)cc1", "activity change, negative = cytotoxicity": "-5.46% (inactive)"}
{"smiles": "O=C(CCCN1CCC(n2c(=O)[nH]c3ccccc32)CC1)c1ccc(F)cc1", "activity change, negative = cytotoxicity": "-3.58% [at 30.3 µM] (inactive)"}
{"smiles": "CN/C(=N\\[N+](=O)[O-])NCC1CCOC1", "note": "(stereo not given)", "activity change, negative = cytotoxicity": "1.73% (inactive)"}
{"smiles": "ClC1=C(Cl)[C@]2(Cl)[C@@H]3[C@H]4C[C@H]([C@@H]5O[C@H]45)[C@@H]3[C@@]1(Cl)C2(Cl)Cl", "activity change, negative = cytotoxicity": "-12.8% (inactive)"}
{"smiles": "CNC(C)Cc1ccc2c(c1)OCO2", "note": "(stereo not given)", "activity change, negative = cytotoxicity": "15.2% (inactive)"}
{"smiles": "CCCOC(=O)Cc1ccc(OCC(=O)N(CC)CC)c(OC)c1", "activity change, negative = cytotoxicity": "-3.93% [at 30.3 µM] (inactive)"}
{"smiles": "CCOC(=O)C(Cl)Cc1cc(-n2nc(C)n(C(F)F)c2=O)c(F)cc1Cl", "note": "(stereo not given)", "activity change, negative = cytotoxicity": "-9.59% (inactive)"}
{"smiles": "CCN(CC)C(=S)[S-].CCN(CC)C(=S)[S-].[Zn+2]", "Potency": "4.54 µM (active)"}
